Drawing on PubChem BioAssay (NCATS), this text covers Potency for 17 compounds.

Where “and” joins values, the source holds several entries; their conditions need not be identical. Identical values can stand only once. Records with an inconclusive call do not appear. Calls of active or inactive are those of the source. Calls follow the shape of the dose curve; as a rule, active = well fitted inhibition curve with a large enough effect; inconclusive = small, poorly fitted or top-dose-only effect; inactive = flat fitted curve, though single readings scatter.

Holding throughout (test): qHTS profiling for inhibitors of Plasmodium falciparum proliferation (AID 504749); also: nearly all actives have a fitted effect of over 60% in size
Common to all, as to conditions: P. falciparum in erythrocytes, SYBR Green DNA, 72 h; series mostly up to 28.7 µM
A general note: qHTS replaces the single test concentration by a dilution series.

The subject of assay [1] is FAB9. A digest of the protocol: (§1)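 Each compound contacts P. falciparum-infected red blood cells for 72 h at 37 C; lysis buffer (Tris, EDTA, saponin, Triton X, SYBR Green I) is added and fluorescence measured next morning; values normalized to controls.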
In assay [2] the test system is GB4. A digest of the protocol: as §1
The test system of assay [3] is HB3. A digest of the protocol:
as §1

Assay [4] has as its system ICS. The essentials: as §1
Assay [5] has as its system JCK. A digest of the protocol: as §1
Assay [6] concerns N140. A digest of the protocol: as §1
Assay [7] deals with P93_24. A digest of the protocol: as §1
In assay [8] the test system is P94_40. A digest of the protocol: as §1
The subject of assay [9] is PAD. A digest of the protocol:
as §1

Assay [10] has as its system PC15. The essentials: as §1
Potency is read from the fitted curve at half-maximal effect.

`Nc1cc(-c2ccncc2)c[nH]c1=O`: the Potency result in assay [1], in assay [2], in assay [3], in assay [4], in assay [5] and in [6] was “inactive” throughout. For the same compound, the Potency result in [7], in assay [8], in [9] and in [10] was “inactive” throughout.

With `C#C[C@]1(O)CC[C@H]2[C@@H]3CCc4cc(O)ccc4[C@H]3CC[C@@]21C`, the Potency result in [1], in assay [2], in assay [3], in assay [4], in [5] and in [6] was “inactive” in each case. The Potency result in [7], in assay [8], in [9] and in assay [10] was “inactive” each time.

In the case of `Cc1ccccc1CNc1ncnc2c1ncn2C1OC(CO)C(O)C1O` (centres undefined), the Potency entry in [1], in [2], in assay [3], in [4], in [5] and in assay [6] was “inactive” in each case. In addition, the Potency result in [7], in assay [8], in [9] and in assay [10] was “inactive” in each case.

As for `COc1cc2c3cc1Oc1cc(ccc1O)C[C@@H]1c4c(cc(OC)c(O)c4Oc4ccc(cc4)C[C@@H]3N(C)CC2)CC[N+]1(C)C`, the Potency entry in [1], in assay [2], in assay [3], in [4], in assay [5] and in [6] was “inactive” in each case. Moreover, the Potency result in [7], in assay [8], in assay [9] and in assay [10] was “inactive” throughout.

On to `Cc1nc2ccccc2n1Cc1ccc(Cl)cc1`, for which the Potency entry in assay [1], in assay [5], in assay [7], in assay [8], in assay [9] and in assay [10] was “inactive” in each case.

On to `N=c1ccn2c(n1)O[C@H]1[C@H](O)[C@@H](CO)O[C@H]12`, for which the Potency result in assay [1], in assay [2], in assay [3], in [4], in assay [5] and in assay [6] was “inactive” in each case. Moreover, the Potency entry in assay [7], in [9] and in assay [10] was “inactive” each time.

As to `CCCSc1ccc2nc(NC(=O)OC)[nH]c2c1`, the Potency entry in [1], in assay [2], in [3], in assay [4], in assay [5] and in [6] was “inactive” each time. In addition, the Potency entry in [7], in [9] and in assay [10] was “inactive” throughout.

Take `CN1[C@@H]2CC[C@H]1CC(OC(=O)C(CO)c1ccccc1)C2` (some centres undefined): the Potency entry in assay [1], in assay [2], in assay [3], in assay [4], in [5] and in [6] was “inactive” in each case. The Potency result in assay [7], in assay [8], in assay [9] and in assay [10] was “inactive” each time.

With `CN1[C@@H]2CC[C@H]1CC(OC(c1ccccc1)c1ccccc1)C2` (some centres undefined), the Potency result in assay [1] and in assay [3] was “inactive” throughout. For the same compound, the Potency in assay [2] is 8.49 µM (active); in [4], 10 µM (active) and 11.2 µM (active); in assay [5], 11.2 µM (active); in [8], 10 µM (active); in [9] it was 11.2 µM (active); in assay [10] it was 10 µM (active).

For the compound `NC(=O)C(c1ccccc1)(c1ccccc1)[C@@H]1CCN(CCc2ccc3c(c2)CCO3)C1`, the Potency result in [1], in assay [3], in assay [5] and in assay [9] was “inactive” in each case. In addition, the Potency in [4] is 7.08 µM (active).

As to `Oc1c(Br)cc(Br)c2cccnc12`, the Potency entry in assay [1], in [2], in assay [3], in assay [5], in assay [6] and in assay [7] was “inactive” in each case. Further, the Potency result in [8], in assay [9] and in [10] was “inactive” each time.

As to `CCCCCCCCCCCCCCCC(=O)OC(C)C`, the Potency result in assay [2], in [3], in assay [4], in [5], in assay [6] and in [7] was “inactive” in each case. For the same compound, the Potency result in [8], in [9] and in assay [10] was “inactive” in each case.

Consider `CCCCCCCCCCCCCCCCCC(=O)O`, for which the Potency result in assay [1], in assay [2], in [3], in [4], in [5] and in assay [6] was “inactive” throughout. Besides, the Potency entry in assay [7], in assay [8], in [9] and in [10] was “inactive” throughout.

For `Nc1ccc(O)c(C(=O)O)c1`, the Potency entry in assay [1], in assay [2], in [3], in [4], in assay [5] and in [6] was “inactive” in each case. The Potency result in assay [8], in assay [9] and in [10] was “inactive” in each case.

For `COc1ccc(-c2cc(=S)ss2)cc1`, the Potency entry in assay [1], in [2], in assay [3], in assay [5], in assay [6] and in assay [10] was “inactive” each time. Besides, the Potency in assay [4] is 7.94 µM (active).

In the case of `Nc1c(CC(=O)O)cccc1C(=O)c1ccc(Br)cc1`, the Potency entry in assay [1], in assay [2], in [3], in assay [4], in [5] and in assay [6] was “inactive” throughout. For the same compound, the Potency result in assay [7], in assay [8], in assay [9] and in assay [10] was “inactive” throughout.

Regarding `COc1ccc(/C=C/C(=O)Nc2ccccc2C(=O)O)cc1OC`, the Potency result in assay [1], in assay [3], in assay [4], in assay [5], in [6] and in assay [7] was “inactive” in each case. In addition, the Potency result in assay [8] and in assay [9] was “inactive” each time.
